Experimental data as given in ChEMBL document CHEMBL2218924, “A broad activity screen in support of a chemogenomic map for kinase signalling research and drug discovery” (Biochem J, 2013).

Tests used:
[1] = molecular target: ALK tyrosine kinase receptor (Homo sapiens) (UniProt Q9UM73); conditions: at 10 µM
[2] = molecular target: T1, Activin receptor type-1B (Homo sapiens) (UniProt P36896); conditions: at 10 µM
T1 sequence (whole entry): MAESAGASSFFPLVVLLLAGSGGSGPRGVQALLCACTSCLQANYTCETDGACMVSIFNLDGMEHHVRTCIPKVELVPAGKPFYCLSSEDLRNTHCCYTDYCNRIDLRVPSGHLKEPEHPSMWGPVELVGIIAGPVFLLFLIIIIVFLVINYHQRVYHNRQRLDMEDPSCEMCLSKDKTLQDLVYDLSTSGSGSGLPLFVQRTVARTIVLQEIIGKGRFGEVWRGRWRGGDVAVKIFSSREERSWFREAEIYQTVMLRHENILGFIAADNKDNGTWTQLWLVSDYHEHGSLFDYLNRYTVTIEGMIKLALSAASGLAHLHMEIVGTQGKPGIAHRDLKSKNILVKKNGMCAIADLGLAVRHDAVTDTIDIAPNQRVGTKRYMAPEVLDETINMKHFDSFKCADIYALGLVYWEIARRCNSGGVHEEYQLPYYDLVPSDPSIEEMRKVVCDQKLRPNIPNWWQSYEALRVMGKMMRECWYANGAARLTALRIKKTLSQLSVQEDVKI

[3] = molecular target: T2, AMP-activated protein kinase (AMPK) alpha-1/beta-1/gamma-1 (Homo sapiens) (UniProt P54619+Q9Y478+Q13131); conditions: at 1 µM
T2 sequence (P54619 whole entry): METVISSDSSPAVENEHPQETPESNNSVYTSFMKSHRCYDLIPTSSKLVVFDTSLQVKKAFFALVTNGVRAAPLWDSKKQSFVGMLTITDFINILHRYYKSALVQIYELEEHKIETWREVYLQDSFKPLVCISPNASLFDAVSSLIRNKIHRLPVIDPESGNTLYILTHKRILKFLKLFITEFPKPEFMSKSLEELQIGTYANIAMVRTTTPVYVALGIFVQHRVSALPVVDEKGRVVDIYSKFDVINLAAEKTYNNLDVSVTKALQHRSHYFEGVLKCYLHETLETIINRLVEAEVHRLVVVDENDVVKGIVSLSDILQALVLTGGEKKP
T2 sequence (Q13131 whole entry partner): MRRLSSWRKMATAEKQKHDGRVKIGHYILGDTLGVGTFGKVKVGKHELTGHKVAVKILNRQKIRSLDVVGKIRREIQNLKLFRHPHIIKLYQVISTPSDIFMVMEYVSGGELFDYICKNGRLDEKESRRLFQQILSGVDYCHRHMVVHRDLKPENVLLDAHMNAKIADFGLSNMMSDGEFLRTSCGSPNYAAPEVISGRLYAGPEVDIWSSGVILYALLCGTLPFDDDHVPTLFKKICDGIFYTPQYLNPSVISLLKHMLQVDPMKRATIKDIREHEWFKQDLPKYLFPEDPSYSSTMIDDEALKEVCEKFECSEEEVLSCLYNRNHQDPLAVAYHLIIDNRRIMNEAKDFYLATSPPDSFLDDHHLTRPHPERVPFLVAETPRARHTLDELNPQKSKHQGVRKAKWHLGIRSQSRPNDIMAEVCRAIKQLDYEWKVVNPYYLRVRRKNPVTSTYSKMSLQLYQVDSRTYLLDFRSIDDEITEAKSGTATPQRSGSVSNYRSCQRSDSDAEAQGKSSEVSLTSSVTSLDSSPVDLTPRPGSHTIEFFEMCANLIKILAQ
T2 sequence (Q9Y478 2-270 partner limits assumed): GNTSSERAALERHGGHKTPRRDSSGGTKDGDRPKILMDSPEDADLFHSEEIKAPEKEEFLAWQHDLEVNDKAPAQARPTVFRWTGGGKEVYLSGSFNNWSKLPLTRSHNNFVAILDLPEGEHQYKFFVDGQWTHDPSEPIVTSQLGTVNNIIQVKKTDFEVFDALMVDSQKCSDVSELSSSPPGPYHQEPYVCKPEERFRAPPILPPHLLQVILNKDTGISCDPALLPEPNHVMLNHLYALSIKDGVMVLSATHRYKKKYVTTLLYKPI

[4] = molecular target: T2, AMP-activated protein kinase (AMPK) alpha-1/beta-1/gamma-1 (Homo sapiens); conditions: at 10 µM
[5] = molecular target: T3, AMP-activated protein kinase, AMPK (Homo sapiens) (UniProt P54646+O43741+P54619+Q9UGJ0+Q9Y478+Q13131+Q9UGI9); conditions: at 1 µM
[6] = molecular target: T3, AMP-activated protein kinase, AMPK (Homo sapiens); conditions: at 10 µM
[7] = molecular target: T4, NUAK family SNF1-like kinase 1 (Homo sapiens) (UniProt O60285); conditions: at 1 µM
T4 sequence (whole entry): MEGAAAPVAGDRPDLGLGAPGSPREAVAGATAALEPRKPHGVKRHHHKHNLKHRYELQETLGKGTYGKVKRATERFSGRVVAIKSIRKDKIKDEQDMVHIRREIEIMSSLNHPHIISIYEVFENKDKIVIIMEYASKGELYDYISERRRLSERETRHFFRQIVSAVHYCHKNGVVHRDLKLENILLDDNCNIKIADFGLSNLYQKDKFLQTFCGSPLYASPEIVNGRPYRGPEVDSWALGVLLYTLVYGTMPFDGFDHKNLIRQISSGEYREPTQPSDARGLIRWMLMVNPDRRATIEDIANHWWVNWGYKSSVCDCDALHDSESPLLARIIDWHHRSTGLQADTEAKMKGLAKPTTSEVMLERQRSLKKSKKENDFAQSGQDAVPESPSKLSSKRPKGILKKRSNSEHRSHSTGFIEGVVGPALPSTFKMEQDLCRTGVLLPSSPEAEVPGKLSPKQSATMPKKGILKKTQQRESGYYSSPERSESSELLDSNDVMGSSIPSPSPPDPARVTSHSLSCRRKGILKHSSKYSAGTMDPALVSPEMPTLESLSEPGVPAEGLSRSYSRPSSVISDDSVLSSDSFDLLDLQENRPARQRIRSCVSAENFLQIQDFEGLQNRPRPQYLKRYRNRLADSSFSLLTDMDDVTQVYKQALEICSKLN

[8] = molecular target: T4, NUAK family SNF1-like kinase 1 (Homo sapiens); conditions: at 10 µM
[9] = molecular target: T5, Mitogen-activated protein kinase kinase kinase 5 (Homo sapiens) (UniProt Q99683); conditions: at 1 µM
T5 sequence (whole entry): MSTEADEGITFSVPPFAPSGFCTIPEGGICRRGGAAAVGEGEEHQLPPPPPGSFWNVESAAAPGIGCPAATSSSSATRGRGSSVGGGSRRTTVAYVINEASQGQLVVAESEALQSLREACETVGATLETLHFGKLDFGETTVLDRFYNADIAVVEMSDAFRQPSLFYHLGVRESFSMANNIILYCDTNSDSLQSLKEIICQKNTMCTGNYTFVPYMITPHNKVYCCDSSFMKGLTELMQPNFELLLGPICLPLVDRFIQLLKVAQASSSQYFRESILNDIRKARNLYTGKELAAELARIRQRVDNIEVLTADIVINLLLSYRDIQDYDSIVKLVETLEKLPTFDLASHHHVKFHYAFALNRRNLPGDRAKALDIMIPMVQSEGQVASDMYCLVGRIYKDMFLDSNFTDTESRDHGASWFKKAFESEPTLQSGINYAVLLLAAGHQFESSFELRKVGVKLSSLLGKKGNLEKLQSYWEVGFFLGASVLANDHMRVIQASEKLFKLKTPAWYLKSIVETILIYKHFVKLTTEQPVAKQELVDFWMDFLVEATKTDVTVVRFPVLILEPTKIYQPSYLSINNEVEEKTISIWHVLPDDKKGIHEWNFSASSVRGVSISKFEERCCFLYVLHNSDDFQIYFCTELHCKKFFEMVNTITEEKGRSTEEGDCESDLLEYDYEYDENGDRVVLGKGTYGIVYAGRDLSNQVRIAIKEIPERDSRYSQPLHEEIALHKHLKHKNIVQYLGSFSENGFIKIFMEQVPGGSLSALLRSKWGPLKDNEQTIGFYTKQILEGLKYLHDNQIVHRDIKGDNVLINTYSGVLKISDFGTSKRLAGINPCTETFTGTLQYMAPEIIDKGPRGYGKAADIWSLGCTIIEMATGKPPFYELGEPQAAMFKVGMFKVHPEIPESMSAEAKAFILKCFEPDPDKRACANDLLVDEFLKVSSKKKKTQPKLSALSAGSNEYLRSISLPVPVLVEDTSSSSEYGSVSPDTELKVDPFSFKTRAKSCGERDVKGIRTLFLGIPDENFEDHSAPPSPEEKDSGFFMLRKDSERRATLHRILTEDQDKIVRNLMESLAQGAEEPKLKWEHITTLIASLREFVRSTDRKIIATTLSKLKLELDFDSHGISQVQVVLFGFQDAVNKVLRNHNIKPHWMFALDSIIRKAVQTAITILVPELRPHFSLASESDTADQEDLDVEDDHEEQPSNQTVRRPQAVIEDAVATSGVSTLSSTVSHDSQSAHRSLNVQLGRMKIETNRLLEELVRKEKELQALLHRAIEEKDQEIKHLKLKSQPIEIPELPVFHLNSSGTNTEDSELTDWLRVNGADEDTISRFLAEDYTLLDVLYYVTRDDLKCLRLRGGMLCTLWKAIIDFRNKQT

[10] = molecular target: Platelet-derived growth factor receptor alpha (Homo sapiens) (UniProt P16234); conditions: at 1 µM
Platelet-derived growth factor receptor alpha (Homo sapiens), sequence (P16234 whole entry): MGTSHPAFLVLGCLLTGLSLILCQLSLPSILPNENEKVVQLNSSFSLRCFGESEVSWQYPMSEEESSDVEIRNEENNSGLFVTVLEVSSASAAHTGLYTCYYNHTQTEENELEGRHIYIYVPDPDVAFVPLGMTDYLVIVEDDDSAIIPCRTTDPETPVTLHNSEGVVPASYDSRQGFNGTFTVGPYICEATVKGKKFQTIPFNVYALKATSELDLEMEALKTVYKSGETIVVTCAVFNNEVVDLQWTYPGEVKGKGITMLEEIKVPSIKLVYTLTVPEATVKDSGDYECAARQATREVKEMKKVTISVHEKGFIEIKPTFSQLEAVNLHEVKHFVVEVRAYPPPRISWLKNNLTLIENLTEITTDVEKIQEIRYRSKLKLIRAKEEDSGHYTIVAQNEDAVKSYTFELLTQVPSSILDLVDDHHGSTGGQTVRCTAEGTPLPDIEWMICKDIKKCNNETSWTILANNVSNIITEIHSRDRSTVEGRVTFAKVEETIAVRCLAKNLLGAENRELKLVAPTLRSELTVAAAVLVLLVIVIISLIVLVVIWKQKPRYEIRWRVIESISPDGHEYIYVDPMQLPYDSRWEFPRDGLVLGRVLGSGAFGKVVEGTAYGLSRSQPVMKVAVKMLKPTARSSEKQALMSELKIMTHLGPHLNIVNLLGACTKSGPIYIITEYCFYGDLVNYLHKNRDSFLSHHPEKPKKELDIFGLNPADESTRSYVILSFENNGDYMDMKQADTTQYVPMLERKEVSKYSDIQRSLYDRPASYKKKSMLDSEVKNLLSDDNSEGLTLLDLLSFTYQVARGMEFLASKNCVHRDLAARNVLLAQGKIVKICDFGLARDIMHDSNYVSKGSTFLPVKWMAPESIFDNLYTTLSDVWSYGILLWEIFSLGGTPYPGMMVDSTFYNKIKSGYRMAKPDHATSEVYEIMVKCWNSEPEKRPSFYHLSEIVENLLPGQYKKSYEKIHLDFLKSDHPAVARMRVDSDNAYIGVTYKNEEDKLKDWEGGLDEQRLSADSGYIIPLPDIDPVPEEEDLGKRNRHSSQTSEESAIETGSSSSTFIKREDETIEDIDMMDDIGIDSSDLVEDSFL

[11] = molecular target: Platelet-derived growth factor receptor alpha (Homo sapiens) (UniProt P16234); conditions: at 10 µM
[12] = molecular target: T6, 3-phosphoinositide-dependent protein kinase 1 (Homo sapiens) (UniProt O15530); conditions: at 1 µM
T6 sequence (whole entry): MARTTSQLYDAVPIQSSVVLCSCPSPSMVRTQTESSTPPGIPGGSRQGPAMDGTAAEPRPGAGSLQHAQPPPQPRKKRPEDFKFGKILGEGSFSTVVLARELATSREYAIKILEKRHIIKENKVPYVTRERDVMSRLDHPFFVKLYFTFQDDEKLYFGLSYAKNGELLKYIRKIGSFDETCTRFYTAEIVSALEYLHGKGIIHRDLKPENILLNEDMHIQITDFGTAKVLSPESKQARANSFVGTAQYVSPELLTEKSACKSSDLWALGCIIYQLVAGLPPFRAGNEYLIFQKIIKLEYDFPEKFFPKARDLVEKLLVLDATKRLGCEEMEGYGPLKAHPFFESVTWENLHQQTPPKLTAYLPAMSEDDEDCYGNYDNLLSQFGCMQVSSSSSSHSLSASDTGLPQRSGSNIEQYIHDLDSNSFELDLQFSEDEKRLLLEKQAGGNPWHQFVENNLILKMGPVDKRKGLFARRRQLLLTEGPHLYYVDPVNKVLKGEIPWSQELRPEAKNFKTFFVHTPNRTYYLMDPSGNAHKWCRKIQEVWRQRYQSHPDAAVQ

[13] = molecular target: T6, 3-phosphoinositide-dependent protein kinase 1 (Homo sapiens); conditions: at 10 µM
[14] = molecular target: cAMP-dependent protein kinase catalytic subunit alpha (Homo sapiens) (UniProt P17612); conditions: at 1 µM
[15] = molecular target: cAMP-dependent protein kinase catalytic subunit alpha (Homo sapiens) (UniProt P17612); conditions: at 10 µM
[16] = molecular target: RAC-gamma serine/threonine-protein kinase (Homo sapiens) (UniProt Q9Y243); conditions: at 1 µM
RAC-gamma serine/threonine-protein kinase (Homo sapiens), sequence (Q9Y243 whole entry): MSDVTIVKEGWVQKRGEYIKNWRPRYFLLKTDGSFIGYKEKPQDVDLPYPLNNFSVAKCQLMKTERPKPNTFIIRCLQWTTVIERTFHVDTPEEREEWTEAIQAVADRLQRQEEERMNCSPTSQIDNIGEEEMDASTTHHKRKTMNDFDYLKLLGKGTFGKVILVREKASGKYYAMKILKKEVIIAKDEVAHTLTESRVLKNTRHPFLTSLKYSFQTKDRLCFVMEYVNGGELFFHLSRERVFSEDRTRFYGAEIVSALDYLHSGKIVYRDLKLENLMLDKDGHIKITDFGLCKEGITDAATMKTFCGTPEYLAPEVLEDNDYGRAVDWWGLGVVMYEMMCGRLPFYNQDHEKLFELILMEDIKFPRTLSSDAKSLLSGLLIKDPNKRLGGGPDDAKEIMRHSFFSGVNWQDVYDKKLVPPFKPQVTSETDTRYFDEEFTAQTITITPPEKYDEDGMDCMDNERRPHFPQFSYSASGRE

[17] = molecular target: RAC-gamma serine/threonine-protein kinase (Homo sapiens) (UniProt Q9Y243); conditions: at 10 µM
[18] = molecular target: T1, Activin receptor type-1B (Homo sapiens); conditions: at 1 µM
[19] = molecular target: Platelet-derived growth factor receptor beta (Homo sapiens) (UniProt P09619); conditions: at 1 µM
[20] = molecular target: Platelet-derived growth factor receptor beta (Homo sapiens) (UniProt P09619); conditions: at 10 µM

ALK tyrosine kinase receptor (Homo sapiens), sequence (Q9UM73 19-1620 limits assumed): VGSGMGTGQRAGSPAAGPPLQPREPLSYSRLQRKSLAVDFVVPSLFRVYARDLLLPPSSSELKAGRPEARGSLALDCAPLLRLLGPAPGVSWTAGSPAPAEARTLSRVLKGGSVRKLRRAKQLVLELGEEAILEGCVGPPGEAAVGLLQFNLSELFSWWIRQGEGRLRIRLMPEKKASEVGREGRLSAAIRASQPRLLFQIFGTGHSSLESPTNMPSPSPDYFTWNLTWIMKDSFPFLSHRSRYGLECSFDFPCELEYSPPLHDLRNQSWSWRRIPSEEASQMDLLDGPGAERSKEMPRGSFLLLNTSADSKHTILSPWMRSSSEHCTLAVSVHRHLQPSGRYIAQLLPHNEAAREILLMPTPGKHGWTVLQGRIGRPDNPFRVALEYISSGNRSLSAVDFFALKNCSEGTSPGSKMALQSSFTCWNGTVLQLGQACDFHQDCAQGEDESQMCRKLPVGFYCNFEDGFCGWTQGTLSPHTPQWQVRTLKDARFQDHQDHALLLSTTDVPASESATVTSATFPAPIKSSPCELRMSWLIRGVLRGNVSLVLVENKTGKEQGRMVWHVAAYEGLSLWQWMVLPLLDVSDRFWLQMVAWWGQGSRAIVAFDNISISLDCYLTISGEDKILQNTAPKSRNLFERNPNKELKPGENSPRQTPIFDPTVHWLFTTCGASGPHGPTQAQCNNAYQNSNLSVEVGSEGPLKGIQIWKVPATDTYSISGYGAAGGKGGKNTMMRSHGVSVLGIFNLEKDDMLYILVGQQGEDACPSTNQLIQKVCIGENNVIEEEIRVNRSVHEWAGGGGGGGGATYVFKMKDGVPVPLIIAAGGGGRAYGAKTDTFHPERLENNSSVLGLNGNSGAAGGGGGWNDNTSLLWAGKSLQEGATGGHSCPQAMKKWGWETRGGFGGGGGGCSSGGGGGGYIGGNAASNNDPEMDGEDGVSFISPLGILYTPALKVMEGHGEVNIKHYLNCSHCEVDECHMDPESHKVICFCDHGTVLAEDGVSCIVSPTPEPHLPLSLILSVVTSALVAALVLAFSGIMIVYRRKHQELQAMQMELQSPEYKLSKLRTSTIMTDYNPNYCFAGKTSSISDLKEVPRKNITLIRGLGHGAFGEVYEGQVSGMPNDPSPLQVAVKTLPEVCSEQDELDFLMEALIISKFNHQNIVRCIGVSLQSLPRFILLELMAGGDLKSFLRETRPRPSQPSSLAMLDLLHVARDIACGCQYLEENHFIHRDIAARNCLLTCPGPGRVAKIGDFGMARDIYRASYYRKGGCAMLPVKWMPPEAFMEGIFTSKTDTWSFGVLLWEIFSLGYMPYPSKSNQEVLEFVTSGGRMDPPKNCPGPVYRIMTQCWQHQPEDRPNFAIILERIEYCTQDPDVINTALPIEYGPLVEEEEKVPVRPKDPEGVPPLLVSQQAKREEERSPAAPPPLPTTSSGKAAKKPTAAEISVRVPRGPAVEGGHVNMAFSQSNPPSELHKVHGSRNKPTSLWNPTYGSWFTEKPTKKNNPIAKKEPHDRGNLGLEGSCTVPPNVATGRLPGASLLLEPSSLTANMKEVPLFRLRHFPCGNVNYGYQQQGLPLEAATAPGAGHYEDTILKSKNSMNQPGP

| SMILES | residual activity [1] [%] | residual activity [2] [%] | residual activity [3] [%] | residual activity [4] [%] | residual activity [5] [%] | residual activity [6] [%] | residual activity [7] [%] | residual activity [8] [%] | residual activity [9] [%] | residual activity [10] [%] | residual activity [11] [%] | residual activity [12] [%] | residual activity [13] [%] | residual activity [14] [%] | residual activity [15] [%] | residual activity [16] [%] | residual activity [17] [%] | residual activity [18] [%] | residual activity [19] [%] | residual activity [20] [%] |
| --- | --- | --- | --- | --- | --- | --- | --- | --- | --- | --- | --- | --- | --- | --- | --- | --- | --- | --- | --- | --- |
| O=C(O)/C=C/c1cc(Br)c(Br)c(Br)c1Br | 87 | 85 | 101 | 56 | 94 | 76 | 102 | 94 | 98 | 100 | 103 | 107 | 99 | 96 | 71 | 105 | 61 |  |  |  |
| O=C1NC(=O)C(c2cn(CCCn3ccnc3)c3ccccc23)=C1Nc1ccccc1 | 65 | 103 | 74 | 32 | 73 | 25 |  | 38 | 82 |  |  | 39 | 8 | 69 | 43 | 50 | 15 | 107 |  |  |
| Nc1nc(Nc2ccc(S(N)(=O)=O)cc2)nn1C(=O)c1c(F)cccc1F | 38 | 47 | 58 | 11 | 47 | 15 | 4 | 7 | 102 |  |  | 68 | 21 |  |  | 110 |  | 100 | 108 | 82 |
| Cn1c2ccccc2c2c3c(c4c5ccccc5n(CCC#N)c4c21)CNC3=O | 4 | 64 | 22 | 22 | 19 | 16 | 10 | 6 | 17 | 98 | 76 | 6 | 6 |  |  |  |  | 108 |  |  |
| O=C1Nc2ccccc2/C1=C\c1c(Cl)[nH]c2ccccc12 | 49 |  |  |  |  | 58 |  | 46 |  |  |  |  | 85 |  |  |  |  |  |  |  |
| COc1ccc(-c2cnc3c(-c4ccsc4)cnn3c2)cc1 |  | 88 |  |  | 88 | 79 |  |  | 82 | 99 | 92 |  |  | 80 | 82 |  |  | 126 |  |  |
| O=S(=O)(c1cccc2cnccc12)N1CCCNCC1 | 74 |  |  |  |  |  |  | 52 |  |  |  |  |  | 53 | 17 |  | 55 |  |  |  |
| CSc1nc(-c2ccc(F)cc2)c(-c2ccnc(NC(C)c3ccccc3)c2)[nH]1 (stereo not given) | 56 |  | 88 | 59 | 80 | 56 | 101 | 60 | 101 |  |  |  |  | 101 | 133 |  |  |  |  |  |
| Cc1cc(C)c(/C=C2\C(=O)Nc3ccccc32)[nH]1 | 13 |  | 55 | 29 |  |  | 35 | 19 |  |  |  |  |  |  |  | 101 |  |  |  |  |
